# TDP1 inh – inhibitors of human tyrosyl-DNA phosphodiesterase TDP1; Q9NUW8; recombinant TDP1, AlphaScreen DNA substrate cleavage; Potency, µM (highest dose often 130 µM), for the others: top-dose activity change, negative = inhibition, actives largely listed as inhibitors; hit rate 0.28% among 350,000; AID 485290; also: potency is read from the fitted curve at half-maximal effect; nearly all actives have a fitted effect of over 40% in size
# Target sequence (Q9NUW8 whole entry, looked up): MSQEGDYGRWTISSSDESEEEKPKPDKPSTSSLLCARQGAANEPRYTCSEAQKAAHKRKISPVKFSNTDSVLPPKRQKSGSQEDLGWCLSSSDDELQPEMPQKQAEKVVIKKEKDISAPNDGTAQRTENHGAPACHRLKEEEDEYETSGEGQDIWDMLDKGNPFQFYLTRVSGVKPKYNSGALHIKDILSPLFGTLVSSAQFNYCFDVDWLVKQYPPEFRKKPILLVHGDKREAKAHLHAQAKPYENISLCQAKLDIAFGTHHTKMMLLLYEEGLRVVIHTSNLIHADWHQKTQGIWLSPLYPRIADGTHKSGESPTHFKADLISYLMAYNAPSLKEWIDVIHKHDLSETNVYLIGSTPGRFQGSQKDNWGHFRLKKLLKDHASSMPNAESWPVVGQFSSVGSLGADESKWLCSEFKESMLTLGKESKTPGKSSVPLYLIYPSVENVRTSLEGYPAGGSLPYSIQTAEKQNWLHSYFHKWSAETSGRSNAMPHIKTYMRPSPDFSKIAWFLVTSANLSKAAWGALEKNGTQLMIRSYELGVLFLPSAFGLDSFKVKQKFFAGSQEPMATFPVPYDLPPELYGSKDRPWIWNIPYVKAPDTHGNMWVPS
#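 AlphaScreen read-out: signal falls as enzyme removes the 3' tyrosine-FITC from a 5'-biotinylated DNA oligo (15 nM, 5 min, RT). Enzyme was E. coli-made recombinant Tdp1 at 1 nM, exposed to compound for 15 min beforehand; beads 10 ug/ml, 10 min.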
# IL-1B inflam inh – inhibitors of inflammasome signaling (IL-1 beta secretion); THP-1 LPS/ATP IL-1B secretion, AlphaLISA, 16 h; stronger effect = lower value; activity change, % at 57.5 µM; hit rate 4.7% among 360,000; AID 743279; in the data active = activity change below about -50%; inconclusive = mostly about -30% to -49%
#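 Secreted IL-1B measured by AlphaLISA bead assay after 16 h compound exposure of THP-1 cells; compounds (final up to 57.5 uM) added 1 h before LPS (250 ng/mL) and ATP (1.25 mM) stimulation; lower signal means less secretion.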
# TDP1 cell noCPT – qHTS for Inhibitors of human tyrosyl-DNA phosphodiesterase 1 (TDP1): qHTS in cells in absence of CPT | DT40 Tdp1-/- hTDP1 cells, no CPT, ATP luminescence, 48 h | Potency, µM (titrated, usually from 46.2 µM), for the others: at the highest dose activity change, negative = growth inhibition, hits mostly inhibitors | hit rate 15% among 420,000; also: potency is read from the fitted curve at half-maximal effect; nearly all actives have a fitted effect of over 55% in size
#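 Growth kinetics read by CellTiter-Glo luminescence after ≥48 hr at 37 °C. Cells: DT40 Tdp1-/- stably carrying human TDP1, 400 per well, compound exposure in the absence of CPT (DMSO vehicle).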
# ELG1 DNA repair – ELG1-dependent DNA repair inhibition; HEK293T ELG1-luciferase reporter, luminescence, 16 h; DNA damage induced by 5-fluorouridine; Potency, µM (titrated, usually from 46.1 µM), for inactives: at the top dose activity change, negative = inhibition, actives largely listed as inhibitors; hit rate 2.3% among 330,000; also: potency is read from the fitted curve at half-maximal effect; nearly all actives have a fitted effect of over 55% in size
#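 Luminescence from the luciferase reporter, measured 30 min after ONE-Glo reagent at room temperature, was the read-out. Beforehand, 2,000 cells per well were exposed for 16 hr at 37 °C to 5-fluorouridine together with compound or vehicle.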
# Giardia killer – Giardia lamblia killing; AID 540267; Giardia lamblia trophozoite viability; hit rate 0.15% among 340,000; activity change, % at 7.66 µM, hits read low; in the data active = activity change below about -80%; inconclusive = between about -30% and that limit;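 also: parasites exposed to compound for two days anaerobically before the ATP read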
#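 Anaerobic 48 hrs incubation at 37 deg C of 100 trophozoites/well with test compounds; ATPLite 1-Step luminescence, 15-30 min RT, reports cellular ATP as viability.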
# DT40 TDP1 CPT – DT40-hTDP1 cell growth loss with CPT | chicken DT40 Tdp1-/-;hTDP1 cells + 20 nM CPT, ATP luminescence, 48 h | Potency, µM (series often up to 46.2 µM), for inactives: at the highest dose activity change, negative = growth inhibition, most hits filed as inhibitors | hit rate 12% among 420,000 | AID 686979; also: potency is read from the fitted curve at half-maximal effect; nearly all actives have a fitted effect of over 55% in size
#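 Chicken DT40 Tdp1-/- cells stably complemented with human TDP1 were seeded at 400 cells/well in medium containing 20 nM camptothecin, exposed to pin-transferred compounds, and grown at 37 °C for at least 48 hr. Viability was read as ATP luminescence.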
# Starred values were filed as active, the others as inactive; ? = inconclusive; · = no result shown; [ ] = remark or other dose. An excerpt weighted towards active compounds, which were near 19% of everything screened. Unless noted, calls follow the shape of the dose curve; as a rule, active = well fitted curve in the direction sought with a large enough effect; inconclusive = small, poorly fitted or top-dose-only effect, or another doubt; inactive = no such curve, though single readings can be large; an effect the other way counts as inactive or inconclusive. % is scaled to controls: 0 for no effect and ±100 for the full control effect.
SMILES,TDP1 inh,IL-1B inflam inh,TDP1 cell noCPT,ELG1 DNA repair,Giardia killer,DT40 TDP1 CPT
O=C(/C=C/c1ccc(O)c(O)c1)OC(Cc1ccc(O)c(O)c1)C(=O)O (stereo unspecified),·,17.4,3.0%,28.3%,9.1,-4.9%
Cc1cc(N/N=C/c2ccc(O)cc2)nc(NS(=O)(=O)c2ccccc2)n1,15.8µM*,-1.0,?,-22.8%,18.5,9.7%
O=C(NCCc1ccccc1)c1ccc2c(c1)nc1n2CCOC1,8.1%,·,-18.1%,·,·,0.3%
CCN1C(=O)/C(=C/c2nc3ccccc3c(=O)n2-c2ccccc2)c2ccccc21,5.3%,·,18.4µM*,?,51.0,20.6µM*
C=CCn1c(O)c(N=NC(=O)CNC(=O)Cc2ccccc2)c2ccccc21,2.7%,33.6,5.2%,10.3%,-13.0,-6.6%
COc1ccc(Cc2cc(NCc3ccccc3)c3ncn(C(C)C)c3c2)cc1,7.9%,-15.1,20.6µM*,?,3.9,?
COc1ccc(N2CCN(C(=O)c3ccc(CS(=O)(=O)c4ccc(OC)cc4)o3)CC2)cc1,5.2%,-25.9,-24.7%,?,-0.5,-58.5%
Cc1oc(-c2ccccc2Cl)nc1CN1CCCC1c1ccc(F)cc1 (stereo unspecified),7.3%,11.5,-36.3%,-12.3%,2.9,?
O=C(COc1ccc(Br)cc1Cl)NC1CCCCC1,8.3%,-7.0,?,?,2.0,-12.2%
CCC(CC)C(=O)N(C)c1c(C)nc2c(OCCOc3ccccc3)cccn12,·,0.0,13µM*,·,·,23.1µM*
COc1cc(Cl)c(C)cc1NC(=O)CSc1cc(Cl)ccc1Cl,0.0%,24.2,23.1µM*,8.7%,-0.9,?
COC(=O)CNC(c1ccccc1)c1cc(Br)ccc1NC(=O)CNC(=O)OCc1ccccc1 (stereo unspecified),5.4%,?,?,?,-16.8,-10.3%
Cc1ccc(Cl)c(NC(=O)COC(=O)c2nn(C)c(=O)c3ccccc23)c1Cl,0.0%,-11.4,-7.6%,17.6%,-24.0,21.1%
CSc1nc2ccc(NC(=O)c3cccs3)cc2s1,0.3%,-24.6,?,?,-8.2,?
O=C(C[n+]1cccc2ccccc21)c1ccc([N+](=O)[O-])cc1,7.1%,55.3,?,20.6µM*,-1.3,20.6µM*
CCn1cc(CN2CCC(C(=O)Nc3cccc(-c4cccc(F)c4)c3)CC2)cn1,2.1%,-9.3,?,5.2%,-10.1,-23.8%
COc1ccccc1-c1cc2nc(-c3ccccc3)cc(N3CCN(C(=O)c4ccoc4)CC3)n2n1,·,10.5,5.17µM*,·,·,9.2µM*
Cc1ccc(S(=O)(=O)N(C)c2ccc(C(=O)Nc3ccc(C)cn3)cc2)cc1,-0.2%,?,?,?,34.3,?
CCS(=O)(=O)c1ncc(Cl)c(C(=O)NCc2ccccc2)n1,-4.9%,·,2.31µM*,·,·,?
CCC(CC)C(=O)N(C)c1c(C)nc2c(OCC=C(C)C)cccn12,·,85.0,16.4µM*,·,·,13µM*
c1ccc(CN=C2NN=C(c3ccccc3)CS2)cc1,2.9%,-66.8*,?,?,2.2,?
COc1ccc(-c2cn(CCC(=O)NCc3ccc(C)cc3)c(CCN)n2)cc1,1.0%,-17.2,-20.5%,-0.4%,-6.7,?
Cn1cnc([N+](=O)[O-])c1Oc1cccc(O)c1,4.3%,-105.4*,23.1µM*,5.9%,-19.5,?
OCC1O[C@@H](OC2C(O)C(CO)O[C@@]2(CO)O[C@@H]2OC(CO)C(O)C(O)C2O)C(O)C(O)C1O (stereo partly specified),7.2%,·,-8.4%,·,·,-1.6%
COc1ccc(CC(N)c2csc(NC(=O)CCc3ccccc3)n2)cc1 (stereo unspecified),·,?,20.6µM*,·,·,23.1µM*
SMILES,TDP1 inh,IL-1B inflam inh,TDP1 cell noCPT,ELG1 DNA repair,Giardia killer,DT40 TDP1 CPT
CCCCc1cc(=O)oc2cc(C)cc(O)c12,-3.9%,-15.4,?,-6.3%,-7.4,?
CCOC(=O)C1CCN(c2cc(C)nc3c(-c4ccccc4OC)c(C)nn23)CC1,-1.9%,·,18.4µM*,·,·,18.4µM*
O=C(NC(NNc1ccc([N+](=O)[O-])cc1)(C(F)(F)F)C(F)(F)F)c1ccc(Cl)cc1,3.9%,?,29.1µM*,-11.4%,4.1,?
CC(NC(=O)c1cccnc1)c1nnc2n1CCN(Cc1ccc(-c3ccccc3)cc1)CC2 (stereo unspecified),·,·,-17.5%,·,·,18.7%[9.04 µM]
Cc1cccc(C)c1OCc1cc(C(=O)N2CCN(c3ccc(F)cc3)CC2)no1,1.2%,-50.9*,-24.1%,?,-15.4,?
O=C(CSc1ncn[nH]1)N1N=C2/C(=C/c3ccco3)CCCC2C1c1ccco1 (stereo unspecified),2.3%,-59.6*,?,3.0%,6.2,?
O=C1C(=O)N(C/C=C/c2ccccc2)c2ccccc21,·,29.1,0.581µM*,?,1.1,0.92µM*
COc1cc(OC)c(NC(=O)CN(C)S(=O)(=O)c2ccc3[nH]c(=O)oc3c2)cc1Cl,0.1%,22.4,10.3%,12.5%,-7.2,0.6%
CCc1ccc(NC(=O)c2cc(S(=O)(=O)N3CCCC3)ccc2F)cc1,5.2%,-20.7,11.6µM*,·,·,14.6µM*
O=C(CSc1ccccc1)N1CCN(c2ccc(F)cc2)CC1,·,-10.2,?,·,-26.9,0.3%
CC(C)CC(=O)c1c[nH]c(C(=O)NCc2ccc(F)cc2)c1,·,-6.5,-4.2%,0.1%,20.6,6.0%
COc1ccccc1N1CCN(C(=O)CSc2nnc3c4ccccc4n(CC(=O)O)c3n2)CC1,1.1%,15.1,-18.4%,5.3%,6.6,-10.8%
CCS(=O)(=O)N1CC(=O)N(c2cccc(Cl)c2C)C(C)(C(=O)NC2CCCCC2)C1 (stereo unspecified),1.2%,·,-6.3%,·,·,-25.1%
CCc1ccc(NC(=O)c2sc3nc(C)c(Cl)c(C)c3c2NC(=O)c2ccccc2)cc1,7.1%,·,·,·,·,·
N#C/C(=C/c1cn[nH]c1-c1ccc(Br)cc1)C(=O)O,6.2%,9.0,0.4%,3.1%,5.1,-0.3%
Cc1cc(C)cc(NC(=O)C2CCCN(c3nnc(-n4c(C)ccc4C)s3)C2)c1 (stereo unspecified),10.1%,·,?,·,·,25.9µM*
Cc1ccccc1NS(=O)(=O)c1ccc(C(=O)NCC(c2ccco2)N2CCCCC2)cc1 (stereo unspecified),·,-13.0,23.1µM*,?,3.3,?
COCCNc1nc2c(c(=O)n(C)c(=O)n2C)n1CCCc1ccccc1,·,23.8,10.3µM*,·,·,14.6µM*
Cc1ccc(NC(=O)c2ccc3c(c2)OCCO3)cc1S(=O)(=O)Nc1cccc(Cl)c1,5.4%,-56.7*,20.6µM*,?,-10.3,16.4µM*
COc1ccc(C2(C)NC(=O)N(CC(=O)NC(C)c3ccc(CC(C)C)cc3)C2=O)cc1 (stereo unspecified),·,-20.6,?,?,15.4,?

# Bioassay records (PubChem)
